Assay results: the supplement of paper PMC9694430

Each compound was assayed on LOC_OS05G28520-cb001 (assay: thermal shift delta Tm vs DMSO control; higher = stronger stabilization (binding)). Settings: 12.5 µM; protein concentration 2 µM.
In short: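 Rice kinase domain constructs, made in E. coli and purified, were placed in 96-well plates at 2 μM in 19.5 μl of 100 mM potassium phosphate pH 7.5, 150 mM NaCl, 10% glycerol and 5 × SYPRO Orange, with compound in DMSO. A temperature ramp from 25°C to 95°C at 0.05°C/s was used for differential scanning fluorimetry. The melting temperature shift is a triplicate mean compared with DMSO-only protein, derived from Boltzmann fits.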
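Also: purified Escherichia coli-expressed rice kinase domain construct.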

Compound	thermal shift delta Tm
COc1cc2ncnc(Nc3ccc(F)c(Cl)c3)c2cc1OCCCN1CCOCC1 [Gefitinib (ZD1839)]	0.21 °C
C[C@@H](N)c1ccc(C(=O)Nc2ccnc3[nH]ccc23)cc1	0.67 °C
Cc1ccc(C(=O)Nc2cccc(C(F)(F)F)c2)cc1Nc1nc(-c2cccnc2)nc2c1cnn2C	0.44 °C
O=C1NC(=O)/C(=C/c2ccc3nccc(-c4ccncc4)c3c2)S1	0.11 °C
Oc1c2ccccc2c2c3c(cccc13)N=N2	0.7 °C
C=CC(=O)Nc1ccc2ncnc(Nc3cccc(Br)c3)c2c1	-0.05 °C
COc1cc2nccc(Oc3ccc(NC(=O)NC4CC4)c(Cl)c3)c2cc1C(N)=O [Lenvatinib (E7080)]	0.18 °C
CN1CCCN(C(=O)c2cccc(-c3ccc(/C=C4/C(=O)Nc5ccc(Cl)cc54)o3)c2)CC1	1.14 °C
CCc1cnn2c(NCc3ccc[n+]([O-])c3)cc(N3CCCC[C@H]3CCO)nc12	0.17 °C
O=C(Nc1ccc(OC(F)(F)F)cc1)c1sccc1NCc1ccnc2ccccc12	0.05 °C
CCOC(=O)c1cnc2ccc(-c3cncc(NS(=O)(=O)c4ccccc4)c3)cn12	0.65 °C
CCCNC(=O)Nc1ccc(Oc2ncnc3cc(OC)c(OC)cc23)cc1Cl	-0.19 °C
Cc1cc(Nc2ncnc3ccc(-c4ccc(CNCCS(C)(=O)=O)o4)cc23)ccc1Oc1ccn2ncnc2c1 [HER2-Inhibitor-1]	1.2 °C
COc1cc2c(Oc3ccc(NC(=O)C4(C(=O)Nc5ccc(F)cc5)CC4)cc3F)ccnc2cc1OCCCN1CCOCC1	16 °C
Cn1cc(-c2ccc3c(c2)CCN3C(=O)Cc2cccc(C(F)(F)F)c2)c2c(N)ncnc21	0.55 °C
